# Measurements as given in ChEMBL document CHEMBL3433997, “St. Jude Leishmania screening dataset” (2016).
# Several values for one entry are separate records, joined by “and”; a condition that tells them apart may be missing. Equal values may be shown once.
# Experiments:
# Type in all cases: functional
# [1] = target: Solute carrier family 2, facilitated glucose transporter member 1 (Homo sapiens) (UniProt P11166); assay: ST_JUDE_LEISH: Cytotoxicity at 2uM final concentration against transgenic Leishmania Mexicana promastigotes LmGLUT1 that are glucose transport deficient and complemented with the human glucose transporter GLUT1. Activity is measured by DNA content using SYBR green in vitro
# Solute carrier family 2, facilitated glucose transporter member 1 (Homo sapiens), sequence (P11166 whole entry): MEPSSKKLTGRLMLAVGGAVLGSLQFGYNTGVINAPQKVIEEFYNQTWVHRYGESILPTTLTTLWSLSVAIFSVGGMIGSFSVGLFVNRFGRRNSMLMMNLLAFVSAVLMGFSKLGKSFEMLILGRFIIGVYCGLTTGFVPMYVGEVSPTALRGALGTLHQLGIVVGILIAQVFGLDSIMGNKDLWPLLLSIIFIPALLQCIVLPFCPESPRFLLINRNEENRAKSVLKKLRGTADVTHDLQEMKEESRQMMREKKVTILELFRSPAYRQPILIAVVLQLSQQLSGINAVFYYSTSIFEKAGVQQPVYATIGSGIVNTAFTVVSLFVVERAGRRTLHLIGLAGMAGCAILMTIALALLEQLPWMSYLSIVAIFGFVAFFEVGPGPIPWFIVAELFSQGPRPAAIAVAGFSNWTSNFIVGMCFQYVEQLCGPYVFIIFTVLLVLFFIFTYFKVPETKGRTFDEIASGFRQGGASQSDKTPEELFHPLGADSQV
# [2] = target: Hexose transporter 1 (Plasmodium falciparum) (UniProt O97467); assay: ST_JUDE_LEISH: Cytotoxicity at 2uM final concentration against transgenic Leishmania Mexicana promastigotes LmPfHT that are glucose transport deficient and complemented with the Plasmodium falciparum hexose transporter. Activity is measured by DNA content using SYBR green in vitro
# [3] = target: Glucose transporter (Leishmania mexicana) (UniProt O61059); assay: ST_JUDE_LEISH: Cytotoxicity at 2uM final concentration against transgenic Leishmania Mexicana promastigotes LmGT2 that are glucose transport deficient and complemented with the L. Mexicana glucose transporter 2. Activity is measured by DNA content using SYBR green in vitro
SMILES,inhibition [1],inhibition [2],inhibition [3]
COc1ccc2nc(-c3ccc(F)cc3)cc([C@@H](O)[C@@H]3C[C@@H]4CCN3CC4C=NO)c2c1 (stereo not given in full),4.55%,4.75%,3.7%
Cc1ccc(CC(C)NCC(O)c2cccc(C(F)(F)F)c2)cc1F (stereo not given),6.67%,6.24%,5.67%
CC(C)CNCc1ccc(-c2ccc(CN(C(=O)Nc3ccccc3)C3CCN(Cc4ccccc4)CC3)cc2)cc1,3.1%,2.41%,4.94%
CC(Cc1ccc(OCCOc2ccccc2)cc1)NCC(O)c1cccc(Cl)c1 (stereo not given),0.57%,1.43%,1.19%
N#Cc1c(F)cc(N2CCC(NCC[C@H](N)Cc3ccc(F)c(F)c3)CC2)cc1F,2.18%,3.63%,2.33%
Cc1nc(C)c(-c2ccc(Oc3ccc(OC(F)(F)F)cc3)cc2)c(OC(=O)N(CCNC(C)C)C(C)C)c1Br,5.43%,8.45%,5.04%
O=C(Nc1cc(C(F)(F)F)cc(C(F)(F)F)c1)c1cc(Cl)ccc1O,7.09%,7.96%,8.03%
Cc1cc(N(C)C2CCN(C)CC2)nc(Nc2ccc(Br)cc2)n1,3.64%,6.94%,1.93%
COc1coc(C(=O)NC2CCN(CC3(c4ccc(Cl)cc4)CCC3)CC2)c1OC,4.7%,4.52%,2.81%
O=C(/C=C/c1ccc(Cl)cc1Cl)NC1CCC(CN2CCC(c3c[nH]c4ccccc34)CC2)CC1 (stereo not given),10.9%,13.1%,9.99%
O=C(c1cccs1)N(Cc1cccc(-c2ccc(CNC3CCCC3)cc2)c1)C1CCN(Cc2ccccc2)CC1,10.1%,10%,9.21%
O=C(CSc1ccc(Cl)cc1)NC1CCC(CN2CCC(c3c[nH]c4ccccc34)CC2)CC1 (stereo not given),5.29%,1.76%,2.72%
O=C(/C=C/c1ccc(Cl)c(Cl)c1)NCc1ccc(CN2CCC(c3c[nH]c4ccccc34)CC2)cc1,2.64%,2.44%,0.41%
C#CCOc1ccc(CC(C)NCC(O)c2cccc(C(F)(F)F)c2)cc1 (stereo not given),0.24%,0.36%,0.98%
O=C(CCc1ccco1)NC1CCN(CC2(c3ccc(Cl)cc3)CCC2)CC1,9.68%,8.13%,7.13%
COc1ccc2[nH]cc(C3=CCN(CC4CC4C(=O)c4ccccc4)CC3)c2n1 (stereo not given),12.6%,14.6%,11.3%
CN1CC=C(C=Cc2c[nH]c3ccccc23)CC1,0.96%,2.14%,3.25%
CCCCCCC(C)(C)c1cc(O)c2c(c1)OC(C)(C)c1ccncc1-2,1.05%,0.83%,3.15%
CC[C@H]1CN2CC[C@@H]1C[C@H]2[C@H](O)c1cc[n+]([O-])c2ccc(OC)cc12,-2.84%,-0.91%,-1.06%
CN1C(=O)[C@H](NC(=O)[C@@H](Cc2ccccc2)NC(=S)Nc2ccccc2)N=C(c2ccccc2)c2ccccc21,1.25%,0.57%,1.74%
O=C(/C=C/c1ccc(Cl)c(Cl)c1)N1CCC(CN2CCC(c3c[nH]c4cc(C(F)(F)F)ccc34)CC2)CC1,2.28%,3.35%,-0.87%
COC(=O)C(C)(C)c1ccc(CC(C)NCC(O)c2cccc(C(F)(F)F)c2)cc1 (stereo not given),10.5%,6.92%,9.96%
CC[C@H]1CN2CC[C@H]1C[C@H]2[C@H](O)c1cc(-c2ccccc2F)nc2ccc(OC)cc12,0.68%,1.58%,0.34%
COC(=O)/C=C/c1ccc(CC(C)NCC(O)c2cccc(C(F)(F)F)c2)cc1 (stereo not given),0.9% and -0.04%,-2.11% and 0.7%,-1.59% and -0.73%

SMILES,inhibition [1],inhibition [2],inhibition [3]
COC(=O)c1ccc(CC(C)NCC(O)c2cccc(Cl)c2Cl)cc1 (stereo not given),3.29%,2.6%,3.04%
O=C(/C=C/c1ccc(Cl)c(Cl)c1)NCCCCCN1C2CCC1CC(c1c[nH]c3ccc(O)cc13)C2 (stereo not given),0.54% and -0.84%,2.4% and -2.77%,-3.07% and -2.2%
Cc1cc(N(C)C2CCN(C)CC2)nc(Nc2ccc(Cl)cc2)n1,2.63%,-2.68%,-0.95%
COc1ccc(C(=O)C2CC2CN2CC=C(c3c[nH]c4cccc(Br)c34)CC2)cc1 (stereo not given),4.26%,2.54%,2.11%
CC(Cc1ccc(C(C)(C)C)cc1)NCC(O)c1ccccc1 (stereo not given),2.91%,-0.46%,0.43%
COc1ccc(CC(C)NCC(O)c2cccc(C(F)(F)F)c2)cc1 (stereo not given),9.76%,8.74%,8.93%
Cc1[nH]c2ccccc2c1C1=CCN(CCN2CCOc3c(Br)cccc3C2=O)CC1,1.66%,1.57%,1.55%
CN1CC=C(c2c[nH]c3ccc(OCc4ccccc4)cc23)CC1,16.2%,14.4%,14.7%
CCOC(=O)c1c(CN2CCN(C)CC2)n(Cc2ccccc2)c2cc(Br)c(O)cc12,17.4%,16.7%,12.7%
CC(Cc1ccc(SC(C)(C)C)cc1)NCC(O)c1cccc(Cl)c1 (stereo not given),-1.59%,-2.57%,-0.72%
CCCCC/C=C/C(=O)NC1CCC(CN2CCC(c3c[nH]c4ccccc34)CC2)CC1 (stereo not given),2.84%,2.43%,4.05%
Cc1cccc(C(=O)Nc2ccnc(N(C)C3CCN(Cc4cccc(O)c4)CC3)c2)c1,3.06%,1.84%,3.85%
O=C(CCc1ccc(Cl)cc1Cl)NC1CCC(CN2CCC(c3c[nH]c4ccccc34)CC2)CC1 (stereo not given),1.11% and 15.9%,-0.14% and 8.88%,-2.05% and 8.96%
COc1ccc(-c2ccccc2)cc1NC(=S)NC1CCC(CN2CCC(c3c[nH]c4ccccc34)CC2)CC1 (stereo not given),3.8% and 4.09%,2.57% and 3.78%,0.72% and 3.03%
O=C(/C=C/c1ccc(Cl)c(Cl)c1)N1CCC(CN2CCC(c3c[nH]c4ccccc34)C(O)C2)CC1 (stereo not given),7.48%,2.3%,0.72%
CC[C@H]1CN2CC[C@@H]1C[C@H]2[C@H](O)c1cc(N2CCC(C)CC2)nc2ccc(OC)cc12,7.8%,9.59%,5.06%
c1ccc(C(OCCC2CCN(Cc3cccnc3)CC2)c2ccccc2)cc1,0.62%,0.06%,0.26%
COc1ccc(C(=O)C2CC2CN2CC=C(c3c[nH]c4ccc(OC)nc34)CC2)cc1 (stereo not given),1.91%,-1.74%,2.37%
O=C(NC1CCC(CN2CCC(c3c[nH]c4ccccc34)CC2)CC1)NC12CC3CC(CC(C3)C1)C2 (stereo not given),3.42%,3.16%,1.41%
CCOC(=O)c1c(C)n(C2CCCCCC2)c2cc(Br)c(O)cc12,2.52%,0.67%,4.54%
O=C(/C=C/c1ccc(Cl)c(Cl)c1)N1CCC(CN2C3CCC2CC(c2c[nH]c4ccccc24)C3)CC1 (stereo not given),2.43%,1.51%,0.89%
N#Cc1c(Cl)cccc1Oc1ccc(S(=O)(=O)N2CCC(CN3CCC(c4c[nH]c5ccccc45)CC3)CC2)cc1,1.64%,-0.14%,-0.73%
O=C(/C=C/c1cccc2ccccc12)NC1CCC(CN2CCC(c3c[nH]c4ccccc34)CC2)CC1 (stereo not given),1.25% and 2.48%,0.21% and 2.66%,-2.33% and 1.25%
CC(=O)N(Cc1cccc(-c2ccc(CNCCc3ccccc3)cc2)c1)C1CCN(Cc2ccccc2)CC1,4.3%,5.39%,2.97%

SMILES,inhibition [1],inhibition [2],inhibition [3]
C=Cc1cc(OC)c2c(c1)c(=O)oc1c2cc(OC)c2c(O)ccc([C@H]3O[C@H]([C@H](C)O)[C@H](O)[C@H]3O)c21,12.1%,32.6%,8.58%
Cc1cc(C2CCCCN2C)ccc1-c1ccc(C(=O)N2CCc3cc4c(cc32)C2(CCN(C)CC2)CO4)cc1 (stereo not given),3.41%,0.31%,1.11%
COc1ccccc1CC(C)NCC(O)c1cccc(Cl)c1 (stereo not given),-0.34%,4.23%,1.87%
Cc1cccc(C(=O)Nc2ccnc(N(C)C3CCN(CC(C)C)CC3)c2)c1,-0.27%,0.85%,0%
O=C(NC1CCC(CN2CCC(c3c[nH]c4ccccc34)CC2)CC1)C1(O)c2ccccc2-c2ccccc21 (stereo not given),1.4%,2.05%,2.03%
O=C(Nc1ccccc1OC(F)(F)F)NC1CCC(CN2CCC(c3c[nH]c4ccccc34)CC2)CC1 (stereo not given),2.64% and 17.3%,3.83% and 26.1%,0.62% and 10.3%
C=C[C@H]1CN2CC[C@H]1C[C@H]2[C@H](O)c1cc(-c2ccc(Cl)cc2)nc2ccc(OC)cc12,1.16%,1.72%,1.31%
CNC(=O)c1ccc2[nH]cc(C3CCN(CC4CCN(C(=O)/C=C/c5ccc(Cl)c(Cl)c5)CC4)CC3)c2c1,1.1%,-0.15%,0.08%
CC(Cc1ccc(OCCCCOc2ccccc2)cc1)NCCCN1CCOCC1 (stereo not given),-1.24%,2.33%,-0.25%
CNCCCCCCOc1ccc(CC(C)NCC(O)c2cccc(C(F)(F)F)c2)cc1 (stereo not given),18.4%,2.66%,1.22%
CC[C@H]1CN2CC[C@@H]1C[C@H]2[C@H](O)c1cc(N2CCOCC2)nc2ccc(OC)cc12,-1.11%,-1.44%,-2.42%
Cc1[nH]c2ccccc2c1C1=CCN(CC2CC2C(=O)c2ccccc2)CC1 (stereo not given),10.7%,9.13%,8.4%
C=CCOc1ccccc1CNCC(O)c1cccc(C(F)(F)F)c1 (stereo not given),2.78%,3.47%,2.61%
CNCCc1c(O)ccc2ccccc12,2.95%,3.27%,3.59%
Cc1cccc2[nH]cc(C3CCN(CC4CCC(NC(=O)/C=C/c5ccc(Cl)c(Cl)c5)CC4)CC3)c12 (stereo not given),0.63%,6.74%,0.15%
O=C(NC1CCC(CN2CCC(c3c[nH]c4ccccc34)CC2)CC1)c1cc2ccccc2o1 (stereo not given),2.54%,0.9%,-2.2%
CCC1(C)N=C(N)N=C(N)N1c1ccc(Cl)cc1 (stereo not given),3.87%,-0.9%,2.79%
CC[C@H]1CN2CC[C@@H]1C[C@H]2[C@H](O)c1cc(N2CCSCC2)nc2ccc(OC)cc12,3.55%,3.67%,-0.01%
C/C=C1\CN2CC[C@H]1C[C@H]2[C@H](O)c1ccnc2ccc(OC)cc12,10% and 3.4%,9.89% and 3.71%,9.9% and 2.84%
CC[C@H]1CN2CC[C@@H]1C[C@H]2[C@H](O)c1cc(N2CCC(N3CCCCC3)CC2)nc2ccc(OC)cc12,1.26%,4.69%,-0.04%
O=C(/C=C/c1ccc2ccccc2c1)NC1CCC(CN2CCC(c3c[nH]c4ccccc34)CC2)CC1 (stereo not given),1.06%,1.84%,3.4%
CO[C@@H]1C[C@@H](C(=O)Nc2ccccc2)N(c2ccc(C#N)c3ccccc23)C1,4.31%,5.45%,3.78%
